# Measurements published in PubChem BioAssay (Tox21).
# Records with an inconclusive call do not appear. A call without a number means that no potency is given here. Calls of active or inactive are those of the source. Unless noted, calls come from the whole dose curve; as a rule, active = well fitted curve in the direction sought with a large enough effect in the repeat runs; inconclusive = weak or mixed curves; inactive = no such curve, though single readings can be large; an effect the other way counts as inactive or inconclusive.
# Tests used:
# [1] = qHTS assay to identify small molecule agonists of the peroxisome proliferator-activated receptor delta (PPARd) signaling pathway - cell viability counter screen (AID 743211); note: nearly all actives have a fitted effect of over 55% in size; note: potency is the fitted concentration of half-maximal effect
# Outline: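 Viability of GeneBLAzer PPARd UAS-bla HEK293H cells was assessed after 17 h compound incubation at 37C, using CellTiter-Glo reagent added after the reporter read and luminescence recorded 30 min later.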
# [2] = target: Peroxisome proliferator-activated receptor delta (Homo sapiens) (UniProt Q03181); experiment: qHTS assay to identify small molecule agonists of the peroxisome proliferator-activated receptor delta (PPARd) signaling pathway (AID 743212; calls by dose curve)
# Chain of Peroxisome proliferator-activated receptor delta (Homo sapiens) (Q03181 whole entry, looked up): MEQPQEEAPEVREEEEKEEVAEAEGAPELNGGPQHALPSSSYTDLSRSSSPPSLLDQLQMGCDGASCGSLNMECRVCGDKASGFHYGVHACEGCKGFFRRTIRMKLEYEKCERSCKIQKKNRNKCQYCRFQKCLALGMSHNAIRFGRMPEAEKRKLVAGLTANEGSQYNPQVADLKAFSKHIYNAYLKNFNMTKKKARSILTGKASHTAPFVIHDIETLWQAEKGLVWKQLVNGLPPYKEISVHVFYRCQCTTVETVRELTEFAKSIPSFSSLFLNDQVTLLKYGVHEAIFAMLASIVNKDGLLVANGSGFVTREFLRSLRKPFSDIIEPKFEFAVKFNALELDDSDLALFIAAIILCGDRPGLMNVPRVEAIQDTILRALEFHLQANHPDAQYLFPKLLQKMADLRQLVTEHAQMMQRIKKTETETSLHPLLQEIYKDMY
# Outline: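 HEK293H UAS-bla reporter cells, human PPARd system; compounds delivered in DMSO after 5 h plating, then at 37 C. Beta-lactamase FRET read, 2 h RT substrate step.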
# [3] = qHTS assay to identify small molecule antagonists of the peroxisome proliferator-activated receptor delta (PPARd) signaling pathway - cell viability counter screen (AID 743213); note: nearly all actives have a fitted effect of over 50% in size; note: potency is the fitted concentration of half-maximal effect
# Outline: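 Same-well viability: cells pre-incubated 5 h, dosed with compound plus 300 nM L165041, kept 17 h at 37 C, FRET substrate 2 h RT, then CellTiter-Glo 30 min RT and luminescence.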
# [4] = qHTS assay to identify small molecule agonists of the farnesoid-X-receptor (FXR) signaling pathway - cell viability counter screen (AID 743218); note: nearly all actives have a fitted effect of over 45% in size; note: potency is the fitted concentration of half-maximal effect
# Outline: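 FXR-UAS-bla HEK 293T cells, plated 5 h at 37 C, were exposed to compounds for 16 h at 37 C. CellTiter-Glo was then added to the same wells as the bla readout; luminescence read after 30 min at room temperature.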
# [5] = target: Vitamin D3 receptor (Homo sapiens) (UniProt P11473); experiment: qHTS assay to identify small molecule antagonists of the vitamin D receptor (VDR) signaling pathway (AID 743223; active = well fitted inhibition curve with a large enough effect in the signal ratio in the repeat runs, not every such curve was filed as active; the % refers to the signal ratio)
# Chain of Vitamin D3 receptor (Homo sapiens) (P11473 whole entry, looked up): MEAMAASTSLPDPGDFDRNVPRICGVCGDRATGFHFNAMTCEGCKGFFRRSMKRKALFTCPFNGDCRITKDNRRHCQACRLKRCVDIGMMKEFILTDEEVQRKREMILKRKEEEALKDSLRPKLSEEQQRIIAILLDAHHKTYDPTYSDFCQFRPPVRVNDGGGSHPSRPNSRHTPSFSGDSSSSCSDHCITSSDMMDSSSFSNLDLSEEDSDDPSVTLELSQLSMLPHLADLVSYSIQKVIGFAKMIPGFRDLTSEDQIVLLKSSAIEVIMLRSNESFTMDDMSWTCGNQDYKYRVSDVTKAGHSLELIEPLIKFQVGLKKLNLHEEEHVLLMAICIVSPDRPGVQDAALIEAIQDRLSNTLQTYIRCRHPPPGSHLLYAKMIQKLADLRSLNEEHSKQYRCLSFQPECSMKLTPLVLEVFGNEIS
# Outline: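 Fluorescence from LiveBLAzer B/G FRET substrate, read after 2 h at room temperature, reflects beta-lactamase reporter activity in VDR-bla cells treated 16 h at 37C with compounds and agonist 1alpha,25-dihydroxyvitamin D3 (3 nM final).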
# [6] = target: Vitamin D3 receptor (Homo sapiens) (UniProt P11473); experiment: qHTS assay to identify small molecule agonists of the vitamin D receptor (VDR) signaling pathway (AID 743222; calls by dose curve)
# Outline: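 VDR-bla cells were plated 4 h at 37C/5% CO2, then exposed to compounds in DMSO for 16 h. After LiveBLAzer B/G FRET substrate addition and 2 h at room temperature, beta-lactamase reporter fluorescence was read.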
# [7] = qHTS assay to identify small molecule antagonists of the farnesoid-X-receptor (FXR) signaling pathway - cell viability counter screen (AID 743221; active = well fitted cell-killing curve with a large enough effect in the repeat runs, not every such curve was filed as active; note: nearly all actives have a fitted effect of over 50% in size)
# Outline: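 Quantitative HTS of the Tox21 10K library run in parallel with the beta-lactamase reporter read. HEK 293T cells carrying a UAS-driven bla reporter got compound and 50 uM CDCA (final) for 16 h; ATP-based luminescence followed.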
# [8] = target: Peroxisome proliferator-activated receptor delta (Homo sapiens) (UniProt Q03181); experiment: qHTS assay to identify small molecule antagonists of the peroxisome proliferator-activated receptor delta (PPARd) signaling pathway (AID 743215; active = well fitted inhibition curve with a large enough effect in the signal ratio in the repeat runs, not every such curve was filed as active; the % refers to the signal ratio;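 note: cells stimulated with agonist L165041 at 300 nM final during compound exposure; series mostly up to about 62 µM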)
# Outline: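 PPARd UAS-bla HEK293H cells were pre-incubated 5 h at 37 C, then given test compounds in DMSO plus agonist L165041 (300 nM final). After 17 h at 37 C, beta-lactamase FRET substrate was added; fluorescence read after 2 h at room temperature.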
# [9] = target: Bile acid receptor (Homo sapiens) (UniProt Q96RI1); experiment: qHTS assay to identify small molecule antagonists of the farnesoid-X-receptor (FXR) signaling pathway (AID 743217; active = well fitted inhibition curve with a large enough effect in the signal ratio in the repeat runs, not every such curve was filed as active; the % refers to the signal ratio)
# Chain of Bile acid receptor (Homo sapiens) (Q96RI1 whole entry, looked up): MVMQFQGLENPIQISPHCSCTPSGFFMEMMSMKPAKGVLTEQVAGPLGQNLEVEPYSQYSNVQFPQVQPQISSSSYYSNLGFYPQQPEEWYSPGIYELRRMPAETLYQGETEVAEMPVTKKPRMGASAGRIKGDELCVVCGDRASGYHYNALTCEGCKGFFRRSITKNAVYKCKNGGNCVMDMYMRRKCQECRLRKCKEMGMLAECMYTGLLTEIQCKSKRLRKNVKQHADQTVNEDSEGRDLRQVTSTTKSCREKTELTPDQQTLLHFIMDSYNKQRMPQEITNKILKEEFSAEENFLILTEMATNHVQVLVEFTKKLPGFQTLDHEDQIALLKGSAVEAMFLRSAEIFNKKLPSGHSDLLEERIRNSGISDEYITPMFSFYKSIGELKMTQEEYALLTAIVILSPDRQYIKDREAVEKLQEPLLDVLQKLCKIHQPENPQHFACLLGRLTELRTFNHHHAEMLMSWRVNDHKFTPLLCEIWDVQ
# Outline: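 FXR-UAS-bla HEK 293T cells pre-incubated 5 h at 37 °C, then exposed to compounds with chenodeoxycholic acid (50 uM final) for 16 h at 37 °C. Beta-lactamase reporter read by LiveBLAzer B/G FRET substrate fluorescence after 2 h at room temperature.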
# [10] = target: Bile acid receptor (Homo sapiens) (UniProt Q96RI1); experiment: qHTS assay to identify small molecule agonists of the farnesoid-X-receptor (FXR) signaling pathway (AID 743220; active = well fitted activation curve with a large enough effect in the signal ratio in the repeat runs, not every such curve was filed as active; the % refers to the signal ratio)
# Outline: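 Beta-lactamase reporter under UAS control in GeneBLAzer FXR HEK 293T cells (5000/well) measured with LiveBLAzer FRET substrate after 2 h at room temperature. Compound exposure lasted 16 h at 37C.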
SMILES,Potency [1],Potency [2],Potency [3],Potency [4],outcome [5],outcome [6],Potency [7],outcome [8],outcome [9],outcome [10]
CO[C@@H]1COCC[C@@H]1N[C@@H]1CC[C@@](C(=O)N2CCc3ncc(C(F)(F)F)cc3C2)(C(C)C)C1,inactive,inactive,inactive,inactive,inactive,–,–,–,–,–
Nc1ccc(F)cc1F,inactive,inactive,inactive,inactive,inactive,inactive,–,–,–,–
Cc1nc2sccn2c(=O)c1CCN1CCC(=C(c2ccc(F)cc2)c2ccc(F)cc2)CC1,inactive,inactive,–,26.6 µM (active),–,–,inactive,–,–,–
CC(=O)CC/C=C(\C)CC/C=C(\C)CC/C=C(\C)CCC=C(C)C,inactive,–,inactive,inactive,inactive,–,–,inactive,inactive,inactive
CCOc1cc(OCC)c(C(C)=O)cc1OCC,inactive,–,inactive,inactive,inactive,–,inactive,inactive,inactive,inactive
[O-][n+]1ccc(Cl)cc1,inactive,–,inactive,inactive,inactive,inactive,inactive,inactive,inactive,inactive
CC1(C)CC(O)CC(C)(C)N1[O],inactive,–,inactive,inactive,inactive,inactive,inactive,inactive,inactive,inactive
O=C(O)c1ccc(O)c(O)c1,inactive,inactive,–,inactive,–,–,–,inactive,–,–
Nc1cccc2c(=O)[nH][nH]c(=O)c12,inactive,inactive,–,inactive,–,–,inactive,inactive,inactive,inactive
C/C(=C\C(C)CC(C)CC(C)C)C1CC(=O)OC1=O (stereo unspecified),inactive,–,inactive,inactive,–,–,inactive,inactive,–,–
Cc1ccc(Cl)c(OCC(O)CNC(C)(C)C)c1 (stereo unspecified),inactive,inactive,–,inactive,inactive,inactive,inactive,inactive,–,–
Cc1cc(C)c(C)c(O)c1,inactive,inactive,–,inactive,inactive,inactive,inactive,inactive,–,–
CC(C)(C(=O)O)c1ccc(C(O)CCCN2CCC(C(O)(c3ccccc3)c3ccccc3)CC2)cc1 (stereo unspecified),inactive,inactive,inactive,inactive,–,inactive,–,–,–,–
CCCCCCCCOCCCN,49 µM (active),inactive,24.5 µM (active),–,–,inactive,–,–,–,–
CCC[Si](OC)(OC)OC,inactive,inactive,–,inactive,inactive,inactive,–,inactive,inactive,inactive
Cc1c(-c2cccnc2)c2ccccc2n1CCCCC(=O)O,inactive,–,inactive,inactive,inactive,inactive,inactive,inactive,inactive,inactive
NC(=O)c1ccccc1C(N)=O,inactive,–,inactive,inactive,inactive,inactive,inactive,inactive,–,inactive
C/C=C1\[C@H]2C=C(C)C[C@]1(N)c1ccc(=O)[nH]c1C2,inactive,–,inactive,inactive,–,–,inactive,inactive,inactive,inactive
COc1ccc(C(=O)c2ccc(C)cc2)c(O)c1,inactive,inactive,–,–,inactive,–,inactive,inactive,–,–
Cc1ccc2ccccc2c1[N+](=O)[O-],inactive,inactive,inactive,inactive,inactive,–,inactive,–,–,–
CC[C@H](NC(C)C)[C@H](O)c1ccc(O)c2[nH]c(=O)ccc12,inactive,inactive,inactive,inactive,inactive,–,–,–,–,–
CCC(C(=O)O)c1ccc(N2Cc3ccccc3C2=O)cc1 (stereo unspecified),inactive,inactive,inactive,inactive,inactive,inactive,inactive,–,–,–

SMILES,Potency [1],Potency [2],Potency [3],Potency [4],outcome [5],outcome [6],Potency [7],outcome [8],outcome [9],outcome [10]
Nc1ncnc2c1ncn2[C@@H]1O[C@H](CO)[C@@H](O)[C@H]1O,inactive,–,inactive,inactive,inactive,–,inactive,–,inactive,inactive
COC(=O)C(C)(C)C,inactive,–,inactive,inactive,inactive,inactive,–,–,inactive,inactive
CC(C)CC(C)(C)C,inactive,–,inactive,inactive,inactive,inactive,inactive,inactive,–,–
CC(=O)Nc1ccccc1O,inactive,–,inactive,inactive,inactive,inactive,inactive,–,inactive,inactive
CC(=O)c1ccc(Cl)c(Cl)c1Cl,inactive,–,inactive,inactive,inactive,inactive,inactive,–,–,–
O=C(O)c1ccc2c(c1)nc(C(=O)NC1CCN(C3CC3)CC1)n2Cc1cc(-c2ccc(Cl)s2)on1,inactive,–,inactive,–,–,–,inactive,–,inactive,inactive
CC(=O)S[C@H](C(=O)N[C@H]1Cc2ccccc2[C@H]2CCC[C@@H](C(=O)O)N2C1=O)C(C)C,inactive,–,inactive,inactive,inactive,–,inactive,–,inactive,inactive
COC(=O)c1cc(Cl)ccc1[N+](=O)[O-],inactive,–,inactive,inactive,inactive,inactive,inactive,inactive,–,–
O=C(OCCCCCOC(=O)c1ccccc1)c1ccccc1,inactive,–,inactive,inactive,–,–,inactive,inactive,–,–
C(/C=C/C=C/Nc1ccccc1)=Nc1ccccc1,inactive,–,inactive,inactive,inactive,–,inactive,–,inactive,inactive
O=C(NC1CCN(CCc2c[nH]c3ccccc23)CC1)c1ccccc1,inactive,–,inactive,inactive,–,–,inactive,–,–,–
CCn1nc(Cc2ccccc2)cc1C1CCN(C[C@H]2C[C@H](N(C)[C@@H](C(=O)O)C(C)C)C[C@@H]2c2cccc(F)c2)CC1,inactive,–,inactive,inactive,–,–,inactive,–,–,–
Cc1c(N=C=O)cccc1N=C=O,inactive,–,inactive,inactive,inactive,inactive,inactive,–,–,–
CC(C)CCCCCCCOC(=O)c1ccc(C(=O)OCCCCCCCC(C)C)c(C(=O)OCCCCCCCC(C)C)c1,inactive,–,inactive,inactive,–,inactive,inactive,inactive,–,–
Nc1ccccc1Nc1ccccc1,inactive,–,inactive,inactive,–,–,inactive,–,–,–
CC1(COc2ccc(CC3SC(=O)NC3=O)cc2)CCCCC1 (stereo unspecified),inactive,–,inactive,inactive,–,–,inactive,–,inactive,–
C=CC(=O)OCCCCCCCCCC,inactive,–,inactive,inactive,inactive,inactive,inactive,–,–,–
CC(C)=CCC[C@H](C)CCO,inactive,–,inactive,inactive,–,–,inactive,–,–,–
Nc1nc(Cl)nc2c1ncn2[C@H]1C[C@H](O)[C@@H](CO)O1,inactive,–,inactive,inactive,inactive,inactive,–,–,–,inactive
CCCCCCCCCCCCCCCCN,inactive,–,inactive,inactive,inactive,inactive,inactive,–,inactive,inactive
O=C(Nc1ccccc1)c1cc([N+](=O)[O-])ccc1Cl,inactive,–,inactive,inactive,–,–,inactive,–,–,inactive
CC(CN=Cc1ccccc1O)N=Cc1ccccc1O (stereo unspecified),inactive,–,inactive,inactive,–,–,–,–,–,–

SMILES,Potency [1],Potency [2],Potency [3],Potency [4],outcome [5],outcome [6],Potency [7],outcome [8],outcome [9],outcome [10]
OCCc1ccncc1,inactive,–,inactive,inactive,inactive,–,inactive,–,inactive,inactive
CC(C(=O)O)c1ccc2c(c1)Cc1cccnc1O2 (stereo unspecified),inactive,–,inactive,inactive,inactive,inactive,inactive,inactive,–,–
CC(C)(C)c1cc(C=O)cc(C(C)(C)C)c1O,inactive,–,inactive,inactive,inactive,inactive,inactive,–,inactive,inactive
O=C(O)c1cc(C(=O)O)cc([N+](=O)[O-])c1,inactive,–,inactive,inactive,–,inactive,inactive,–,–,–
CC/C=C\CCO,inactive,–,inactive,–,–,inactive,inactive,–,inactive,inactive
CCCCCCCCCC(C)C=O (stereo unspecified),inactive,–,inactive,inactive,inactive,–,inactive,–,inactive,inactive
CC(C)(C)c1ccc(CCC=O)cc1,inactive,–,inactive,–,–,inactive,inactive,–,inactive,inactive
Clc1nc2ccccc2nc1Cl,inactive,–,inactive,inactive,inactive,inactive,inactive,inactive,–,–
O=C(O)COCC(=O)O,inactive,–,inactive,inactive,inactive,inactive,inactive,–,inactive,inactive
C=CC(=O)NC(C)(C)C,inactive,–,inactive,–,inactive,–,–,–,inactive,inactive
Clc1ccccc1-c1nc(-c2ccncc2)no1,inactive,–,inactive,inactive,–,–,inactive,–,inactive,inactive
COc1cc(CNC(=O)CCCC/C=C/C(C)C)ccc1O,inactive,–,inactive,inactive,inactive,–,inactive,–,–,inactive
O=C(C1CCCCC1)N1CC(=O)N2CCCc3ccccc3C2C1 (stereo unspecified),inactive,–,inactive,inactive,–,–,inactive,inactive,–,–
CCOC(C)OCC,inactive,–,inactive,inactive,inactive,inactive,inactive,–,–,–
O=C1C=CCCC1,inactive,–,inactive,inactive,–,–,inactive,–,inactive,inactive
CC(C)CCCCCOC(=O)CS,inactive,–,inactive,inactive,–,–,inactive,–,–,–
CCOC(=O)CC(O)(CC(=O)OCC)C(=O)OCC,inactive,–,inactive,inactive,inactive,inactive,inactive,–,–,–
C=C(C)C(=O)OCCCCCCCCCCOC(=O)C(=C)C,–,inactive,inactive,inactive,inactive,inactive,inactive,inactive,inactive,inactive
CC(=O)Oc1cccc2c1C(=O)c1c(OC(C)=O)cc(C(=O)O)cc1C2=O,inactive,–,inactive,–,–,–,inactive,–,–,–
C=C[Si]1(C)O[Si](C)(C=C)O[Si](C)(C=C)O[Si](C)(C=C)O1 (stereo unspecified),inactive,–,–,inactive,inactive,inactive,inactive,–,–,–
